From PubChem BioAssay (Tox21) come the findings set out here.

Results filed as inconclusive are left out. Values without a mark were called inactive. Calls of active or inactive are those of the source. Unless noted, calls come from the whole dose curve; as a rule, active = well fitted curve in the direction sought with a large enough effect in the repeat runs; inconclusive = weak or mixed curves; inactive = no such curve, though single readings can be large; an effect the other way counts as inactive or inconclusive.

Assay [1] can be described thus: qHTS assay to identify small molecule antagonists of the thyroid receptor (TR) signaling pathway (AID 743065). Note: series mostly up to about 70 µM; nearly all actives have a fitted effect of over 55% in size. The gist of the method: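 Antagonism measured as loss of luciferase signal in GH3 cells stably carrying a TRE-luciferase reporter, co-treated with compound and T3 (1 nM final) for 23.5 h at 37 C. Viability was read in the same well by CellTiter-Fluor.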
Assay [2] deals with thyroid hormone receptor (rat, GH3 cells). Briefly: qHTS assay to identify small molecule agonists of the thyroid receptor (TR) signaling pathway (AID 743066; calls by dose curve).
The target of assay [3] is Estrogen receptor (Homo sapiens) (UniProt P03372). The experiment in a line: qHTS assay to identify small molecule antagonists of the estrogen receptor alpha (ER-alpha) signaling pathway (AID 743069; active = well fitted curve in the direction sought with a large enough effect in the signal ratio in the repeat runs, not every such curve was filed as active; the % refers to the signal ratio). In short, it runs like this: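 Compound effects are measured against 17beta-estradiol stimulation in HEK293 cells with a UAS-controlled beta-lactamase reporter for ER-alpha. Exposure lasts 18 hr at 37C; LiveBLAzer B/G FRET substrate follows for 2 hr at room temperature.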

Assay [4] is described as follows: qHTS assay to identify small molecule antagonists of the estrogen receptor alpha (ER-alpha) signaling pathway - cell viability counter screen (AID 743074; calls by dose curve;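 note: HEK293 cells carrying ER-alpha-UAS-bla reporter stimulated with 17beta-estradiol; nearly all actives have a fitted effect of over 45% in size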).
Assay [5] has as its target Estrogen receptor (Homo sapiens) (UniProt P03372). The experiment in a line: qHTS assay to identify small molecule agonists of the estrogen receptor alpha (ER-alpha) signaling pathway (AID 743075; calls by dose curve).
The target is the same in assay [6]. Briefly: qHTS assay to identify small molecule agonists of the estrogen receptor alpha (ER-alpha) signaling pathway using the BG1 cell line (AID 743079). Note: nearly all actives have a fitted effect of over 20% in size.
The nature of assay [7]: qHTS assay to identify small molecule antagonists of the estrogen receptor alpha (ER-alpha) signaling pathway using the BG1 cell line (AID 743080; calls by dose curve;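 note: BG1 cells stimulated with 17beta-estradiol alongside compound; series mostly up to about 70 µM; nearly all actives have a fitted effect of over 25% in size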). The gist of the method:
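BG1-Luc-4E2 cells (endogenous full-length ER-alpha, stable 4×ERE-luciferase) were starved 5 days in phenol-red-free medium with 10% charcoal-stripped FBS, plated 24 h, then given compound plus 17beta-estradiol for 21.5 h at 37 C; ONE-Glo luminescence read after 30 min.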

Assay [8] in a line: qHTS assay to identify small molecule antagonists of the estrogen receptor alpha (ER-alpha) signaling pathway using the BG1 cell line - cell viability counter screen (AID 743081).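 Note: compound given together with 17beta-estradiol as the ER stimulus; series mostly up to about 70 µM; nearly all actives have a fitted effect of over 45% in size.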
In assay [9] the target is Aromatase (Homo sapiens) (UniProt P11511). Briefly: qHTS assay to identify aromatase inhibitors (AID 743083). Note: series mostly up to about 70 µM; nearly all actives have a fitted effect of over 55% in size.
Assay [10] in a line: qHTS assay to identify aromatase inhibitors - cell viability counter screen (AID 743084).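 Note: cells stimulated with testosterone during compound exposure; nearly all actives have a fitted effect of over 55% in size.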
Assay [11] has as its target Aryl hydrocarbon receptor (Homo sapiens) (UniProt P35869). Briefly: qHTS assay to identify small molecule that activate the aryl hydrocarbon receptor (AhR) signaling pathway (AID 743085).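 Note: HG2L7.5c1 human HepG2 liver cells with stably integrated DRE-driven firefly reporter; series mostly up to about 70 µM; nearly all actives have a fitted effect of over 15% in size.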 In short, it runs like this:
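Compounds were tested in HepG2 hepatocellular carcinoma cells harbouring a stably integrated luciferase gene under control of 20 DREs. Increased reporter signal after 24 h treatment at 37C was taken as AhR activation.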

Assay [12] in a line: qHTS assay to identify small molecule that activate the aryl hydrocarbon receptor (AhR) signaling pathway - cell viability counter screen (AID 743086).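 Note: HepG2 liver cells carrying the AhR DRE luciferase reporter; series mostly up to about 70 µM; nearly all actives have a fitted effect of over 45% in size.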 The gist of the method:
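Cytotoxicity counter screen: CellTiter-Fluor signal (30 min, 37 C) in 4000 HepG2 cells/well carrying the DRE-luciferase reporter, following 24 h compound exposure at 37 C.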

Assay [13] addresses Peroxisome proliferator-activated receptor gamma (Homo sapiens) (UniProt P37231). Briefly: qHTS assay to identify small molecule agonists of the peroxisome proliferator-activated receptor gamma (PPARg) signaling pathway (AID 743094; active = well fitted activation curve with a large enough effect in the signal ratio in the repeat runs, not every such curve was filed as active; the % refers to the signal ratio). In short, it runs like this:
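Beta-lactamase FRET fluorescence was the read-out after a 1 h room-temperature substrate step, following 17 h compound treatment at 37C of HEK293H cells expressing a UAS-driven bla reporter responsive to PPARg.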

A short description of assay [14]: qHTS assay for small molecule agonists of the antioxidant response element (ARE) signaling pathway (AID 743202; active = well fitted activation curve with a large enough effect in the signal ratio in the repeat runs, not every such curve was filed as active; the % refers to the signal ratio). In short, it runs like this: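 An ARE-responsive beta-lactamase gene stably integrated in HepG2 cells serves as reporter. After 5 h plating and 16 h compound incubation at 37 C, fluorescence of the B/G FRET substrate was measured.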
The nature of assay [15]: qHTS assay for small molecule agonists of the antioxidant response element (ARE) signaling pathway - cell viability counter screen (AID 743203; calls by dose curve; note: nearly all actives have a fitted effect of over 55% in size). In short, it runs like this: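 HepG2 cells carrying ARE-driven beta-lactamase; 2,000 cells/well; 5 hrs plating; compound pinned from DMSO; 16 hrs 37C/5% CO2; CellTiter-Glo added; 30 min RT; luminescence.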
Assay [16] can be described thus: qHTS assay for small molecule activators of the heat shock response signaling pathway - cell viability counter screen (AID 743209). Note: nearly all actives have a fitted effect of over 50% in size. Note: potency is the fitted concentration of half-maximal effect. The gist of the method: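 Luminescence from CellTiter-Glo, added after the beta-lactamase FRET read, gave the viability signal. Cells were HSE-bla HeLa treated with DMSO-dissolved compounds for 5 h at 37 C following overnight plating.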

The nature of assay [17]: qHTS assay for small molecule activators of the heat shock response signaling pathway (AID 743210; active = well fitted activation curve with a large enough effect in the signal ratio in the repeat runs, with a control signal flat, not every such curve was filed as active; the % refers to the signal ratio;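 note: HeLa cells with beta-lactamase reporter driven by heat shock elements; series mostly up to about 63 µM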). The gist of the method:
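In HSE-bla HeLa cells, 5 h compound incubation (37 C) precedes addition of LiveBLAzer B/G substrate; after 2.5 h at room temperature, fluorescence intensity indicates reporter induction.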

Assay [18] can be described thus: qHTS assay to identify small molecule antagonists of the peroxisome proliferator-activated receptor gamma (PPARg) signaling pathway - cell viability counter screen (AID 743194). Note: nearly all actives have a fitted effect of over 55% in size. The gist of the method: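 Viability was measured as CellTiter-Glo luminescence in GeneBLAzer PPARg UAS-bla HEK293H cells. These cells had been exposed 17 h at 37 C to compounds together with rosiglitazone at 50 nM final, with the beta-lactamase readout taken in the same wells.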

In assay [19] the target is Peroxisome proliferator-activated receptor gamma (Homo sapiens) (UniProt P37231). The experiment in a line: qHTS assay to identify small molecule antagonists of the peroxisome proliferator-activated receptor gamma (PPARg) signaling pathway (AID 743191; calls by dose curve; note: series mostly up to about 63 µM; nearly all actives have a fitted effect of over 30% in size). In short, it runs like this:
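Beta-lactamase reporter under UAS control in HEK293H PPARg-bla cells; compound treatment 17 h at 37C. Read-out: fluorescence intensity after 1 h room-temperature incubation with LiveBLAzer B/G FRET substrate.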

Chain of Aryl hydrocarbon receptor (Homo sapiens) (P35869 whole entry, looked up): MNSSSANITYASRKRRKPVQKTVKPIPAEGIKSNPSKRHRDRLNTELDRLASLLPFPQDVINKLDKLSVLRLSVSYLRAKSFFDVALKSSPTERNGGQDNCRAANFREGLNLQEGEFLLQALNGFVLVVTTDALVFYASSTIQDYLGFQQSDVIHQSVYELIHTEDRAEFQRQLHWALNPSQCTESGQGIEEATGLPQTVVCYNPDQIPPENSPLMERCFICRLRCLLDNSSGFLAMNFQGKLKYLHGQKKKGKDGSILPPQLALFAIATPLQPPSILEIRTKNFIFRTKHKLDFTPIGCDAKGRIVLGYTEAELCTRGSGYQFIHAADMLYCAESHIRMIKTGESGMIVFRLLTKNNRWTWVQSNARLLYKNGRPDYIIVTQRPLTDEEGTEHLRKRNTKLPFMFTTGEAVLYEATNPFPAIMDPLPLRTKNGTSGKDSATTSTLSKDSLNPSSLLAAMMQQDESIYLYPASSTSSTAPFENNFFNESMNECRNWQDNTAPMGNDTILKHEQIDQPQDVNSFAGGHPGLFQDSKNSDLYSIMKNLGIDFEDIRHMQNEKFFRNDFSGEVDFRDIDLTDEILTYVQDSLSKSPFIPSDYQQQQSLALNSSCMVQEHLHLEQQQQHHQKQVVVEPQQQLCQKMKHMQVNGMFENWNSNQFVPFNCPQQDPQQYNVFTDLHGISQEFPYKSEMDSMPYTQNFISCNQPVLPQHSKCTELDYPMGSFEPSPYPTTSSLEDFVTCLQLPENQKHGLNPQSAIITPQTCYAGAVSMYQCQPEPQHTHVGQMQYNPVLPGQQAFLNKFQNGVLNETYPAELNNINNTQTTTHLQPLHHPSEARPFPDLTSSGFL
Chain of Peroxisome proliferator-activated receptor gamma (Homo sapiens) (P37231 whole entry, looked up): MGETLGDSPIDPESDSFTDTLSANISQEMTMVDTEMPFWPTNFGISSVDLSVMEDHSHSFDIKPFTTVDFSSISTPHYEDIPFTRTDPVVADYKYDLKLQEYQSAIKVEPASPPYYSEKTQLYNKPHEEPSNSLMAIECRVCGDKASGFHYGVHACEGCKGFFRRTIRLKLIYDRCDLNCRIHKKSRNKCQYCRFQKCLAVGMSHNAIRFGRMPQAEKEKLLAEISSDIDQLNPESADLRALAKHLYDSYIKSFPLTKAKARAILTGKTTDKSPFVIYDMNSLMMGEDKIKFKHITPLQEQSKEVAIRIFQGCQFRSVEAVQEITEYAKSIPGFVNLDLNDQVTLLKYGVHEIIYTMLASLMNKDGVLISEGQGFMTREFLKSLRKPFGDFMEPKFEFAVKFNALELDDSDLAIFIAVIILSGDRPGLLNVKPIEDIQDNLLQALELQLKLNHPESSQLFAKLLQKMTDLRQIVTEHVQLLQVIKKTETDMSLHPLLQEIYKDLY
Chain of Estrogen receptor (Homo sapiens) (P03372 whole entry, looked up): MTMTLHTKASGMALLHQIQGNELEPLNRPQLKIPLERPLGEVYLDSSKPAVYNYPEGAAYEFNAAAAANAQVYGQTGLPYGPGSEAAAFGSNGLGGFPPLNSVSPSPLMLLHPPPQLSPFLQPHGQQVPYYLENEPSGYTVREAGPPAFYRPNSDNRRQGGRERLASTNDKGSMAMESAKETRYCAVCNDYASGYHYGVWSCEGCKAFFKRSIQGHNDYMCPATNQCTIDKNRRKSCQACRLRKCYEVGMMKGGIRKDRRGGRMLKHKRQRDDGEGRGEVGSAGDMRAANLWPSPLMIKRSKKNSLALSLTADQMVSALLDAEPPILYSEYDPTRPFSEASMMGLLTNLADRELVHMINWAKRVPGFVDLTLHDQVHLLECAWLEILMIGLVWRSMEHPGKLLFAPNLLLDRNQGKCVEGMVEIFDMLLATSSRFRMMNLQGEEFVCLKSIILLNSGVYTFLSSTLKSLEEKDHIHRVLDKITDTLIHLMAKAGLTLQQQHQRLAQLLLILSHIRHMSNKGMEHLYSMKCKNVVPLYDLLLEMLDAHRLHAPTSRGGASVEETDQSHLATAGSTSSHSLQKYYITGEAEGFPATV
Chain of Aromatase (Homo sapiens) (P11511 whole entry, looked up): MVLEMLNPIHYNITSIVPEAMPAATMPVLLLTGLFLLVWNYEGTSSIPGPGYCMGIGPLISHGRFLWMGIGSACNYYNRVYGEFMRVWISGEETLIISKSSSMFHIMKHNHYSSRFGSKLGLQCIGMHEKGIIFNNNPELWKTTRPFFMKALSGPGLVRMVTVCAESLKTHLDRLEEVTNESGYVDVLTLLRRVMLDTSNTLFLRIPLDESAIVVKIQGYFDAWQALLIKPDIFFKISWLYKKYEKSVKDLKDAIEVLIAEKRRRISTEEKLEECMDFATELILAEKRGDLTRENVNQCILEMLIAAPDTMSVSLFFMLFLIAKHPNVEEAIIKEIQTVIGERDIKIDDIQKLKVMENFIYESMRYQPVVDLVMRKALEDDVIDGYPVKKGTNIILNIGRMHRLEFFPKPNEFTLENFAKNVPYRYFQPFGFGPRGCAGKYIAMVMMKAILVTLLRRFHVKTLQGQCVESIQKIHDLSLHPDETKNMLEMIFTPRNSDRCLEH

With `CC(C)c1ccc(C=O)cc1`, the Potency result in [1], in assay [5], in [6], in assay [8], in assay [10] and in assay [11] was “inactive” in each case. The Potency entry in assay [12], in [13], in [14] and in assay [16] was “inactive” throughout. Also, the compound was called inactive in assay [2], in assay [3], in assay [4], in assay [7], in assay [9] and in assay [15]. Besides, in [17], the result was inactive.

Turning to `COCCc1ccccn1`, the compound was classed as inactive in assay [18], in [15] and in assay [17]. Besides, the Potency entry in assay [14] is “inactive”.

On to `O=C(Cl)c1ccccc1[N+](=O)[O-]`, for which the Potency entry in assay [1], in assay [8], in assay [10], in [12], in assay [13] and in assay [14] was “inactive” throughout. Besides, the Potency entry in assay [16] was “inactive”. For the same compound, the compound was classed as inactive in assay [2], in assay [4], in [9], in assay [19], in [18] and in [15].

Consider `CO/N=C(/C(=O)N[C@@H]1C(=O)N2C(C(=O)[O-])=C(C[n+]3ccn4ncccc43)CS[C@H]12)c1nsc(N)n1`, for which the result in assay [3], in assay [4], in [7], in assay [9], in assay [19] and in assay [18] was inactive. The call in assay [15] and in [17] was inactive. The Potency result in assay [5], in assay [6], in assay [8], in assay [10], in assay [11] and in assay [12] was “inactive” in each case. For the same compound, the Potency result in assay [13], in assay [14] and in assay [16] was “inactive” in each case.

For `COc1cc(OC)nc(O[C@H](C(=O)O)C(OC)(c2ccccc2)c2ccccc2)n1`, the compound was classed as inactive in assay [18] and in assay [15]. In addition, the Potency result in [14] and in assay [16] was “inactive” each time.

Consider `CCN(CC)CCN`, for which the outcome in assay [19], in [18], in [15] and in [17] was inactive. Besides, the Potency result in assay [14] and in [16] was “inactive” in each case.

Consider `C=C(C)C1CC=C(C)C(=O)C1` (configuration not stated), for which the result in assay [2], in [4], in assay [9], in assay [18], in assay [15] and in [17] was inactive. Further, the Potency result in assay [8], in assay [10], in assay [11], in [12], in [13] and in [14] was “inactive” in each case. Also, the Potency result in assay [16] was “inactive”.

As for `NCC1(Cc2noc(=O)[nH]2)CCCCC1`, the compound was called inactive in assay [3], in assay [4], in assay [9], in assay [18] and in [15]. The Potency result in assay [5], in [6], in [8], in [10], in assay [11] and in [12] was “inactive” in each case. Also, the Potency entry in assay [13] and in assay [16] was “inactive” in each case.

As to `CCN1CCCC1CN` (configuration not stated), the compound was called inactive in assay [18] and in [15]. Also, the Potency entry in assay [16] was “inactive”.

For the compound `CCCC(=O)OCCC(C)CCC=C(C)C` (configuration not stated), the Potency entry in assay [1], in assay [8], in assay [10], in [11], in assay [12] and in [13] was “inactive” each time. Besides, in assay [14], the Potency entry is “inactive”. Besides, the result in assay [2], in assay [4], in [9], in assay [18] and in assay [15] was inactive. Further, the Potency in [16] was 49 µM (active).

For `COC(=O)CCCCC(CCSS/C(CCO)=C(\C)N(C=O)Cc1cnc(C)nc1N)SC(C)=O` (configuration not stated), the call in assay [19], in assay [18], in assay [15] and in [17] was inactive. In addition, the Potency result in assay [14] and in assay [16] was “inactive” in each case.

As for `CCC(C(=O)OCCN1CCOC(c2ccccc2)C1C)c1ccccc1` (configuration not stated), the result in [18] and in assay [15] was inactive. For the same compound, the Potency entry in assay [14] and in [16] was “inactive” in each case.

Regarding `CCOc1ccccc1OCC1CNCCO1` (configuration not stated), the compound was classed as inactive in assay [19], in [18], in [15] and in assay [17]. Moreover, the Potency result in assay [14] and in assay [16] was “inactive” in each case.

`Cc1c(NC(=O)c2cccnc2)c(=O)n(-c2ccccc2)n1C`: the Potency entry in [1], in [5], in [6], in assay [8], in assay [10] and in assay [11] was “inactive” throughout. Also, the Potency result in [12], in assay [13], in assay [14] and in [16] was “inactive” in each case. In addition, the compound was called inactive in [2], in assay [3], in assay [4], in [7], in [9] and in assay [19]. Besides, the compound was classed as inactive in assay [15] and in [17].
